Measured values reported in PubChem BioAssay (NCATS).
Inconclusive results are not listed. Activity calls are given as the source filed them. Calls come from the whole dose curve; as a rule, active = well fitted cell-killing curve with a large enough effect; inconclusive = small, poorly fitted or top-dose-only effect; inactive = flat fitted curve, though single readings scatter.

Test: Cell Viability - LYMP2-007 (AID 979);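 note: cells exposed to compound for 24 h before reading; nearly all actives have a fitted effect of over 60% in size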
Details: LYMP2-007 lymphoblastoid cell viability; series mostly up to 92.2 µM
From the text: NIH Chemical Genomics Center [NCGC]
NIH Molecular Libraries Screening Centers Network [MLSCN]
National Institutes of Environmental Health Sciences [NIEHS]
National Toxicology Program [NTP]
We have developed a 1536-well cell-based assay for quantitative high throughput screening (qHTS) against a number of cell lines to determine in vitro cytotoxicity of small molecules. This particular assay uses a human lymphoblastoid cell line (LYMP2-007) purchased from Coriell Institute for Medical Research.
NCGC Assay Protocol Summary:
The CellTiter-Glo luminescent cell viability assay (Promega) is a homogeneous method to measure the number of viable cells in culture. The end point readout of this assay is based on quantitation of intracellular ATP, an indicator of metabolic activity, using the luciferase reaction. Luciferase catalyzes the oxidation of beetle Luciferin to oxyluciferin and light in the presence of ATP. The luminescent signal is proportional to amount of ATP present.
Using the CellTiter-Glo luminescent cell viability assay, the amount of cellular ATP was measured in the lymphoblastoid cell line with complete culture medium following compound treatment for 24 hours. The assay was performed in opaque white Kalypsys 1536-well plates. In the screen, tetraoctylammonium bromide was used as positive control. Library compounds were measured for their ability to cause acute toxicity in the cell line, as reflected by a decrease in intracellular ATP levels, in a concentration-dependent manner. […] AC50 values were determined from concentration-response data modeled with the standard Hill equation.
qHTS protocol for CellTiter Glo lymphoblastoid cellular assay
[Step] [Parameter] [Value] [Description]
1. Reagent; 5 uL; 2500 lymphoblastoid cells/well
2. Time; 5 hr; 37 C incubation
4. Controls; 23 nL; Tetraoctylammonium bromide 6.4pM to 92 uM
5. Time; 24 hr; 37 C incubation
6. Reagent; 5 uL; CellTiter Glo reagent
7. Time; 30 min; Room Temperature
8. Detection; Luminescence; Viewlux plate reader
Keywords: cell viability, cytotoxicity, lymphoblastoid cell line, luminescence, NTPHTS, NTPHTS_NCGC, NIEHS, DSSTox, MLSMR, MLSCN, NIH Roadmap, qHTS, NCGC

SMILES	outcome
CCCN(CCC)S(=O)(=O)c1ccc(C(=O)O)cc1	inactive
CCOc1ccccc1C(N)=O	inactive
CCOc1ccc(NC(C)=O)cc1	inactive
C/C=C/c1ccc(O)c(OC)c1	inactive
O=C(O)c1ccc(S(=O)(=O)N(Cl)Cl)cc1	inactive
OC[C@H]1O[C@@H]2O[C@H]3[C@H](O)[C@@H](O)[C@@H](O[C@H]4[C@H](O)[C@@H](O)[C@@H](O[C@H]5[C@H](O)[C@@H](O)[C@@H](O[C@H]6[C@H](O)[C@@H](O)[C@@H](O[C@H]7[C@H](O)[C@@H](O)[C@@H](O[C@H]8[C@H](O)[C@@H](O)[C@@H](O[C@H]1[C@H](O)[C@H]2O)O[C@@H]8CO)O[C@@H]7CO)O[C@@H]6CO)O[C@@H]5CO)O[C@@H]4CO)O[C@@H]3CO	inactive
C=C[C@H]1CN2CC[C@H]1C[C@@H]2[C@@H](O)c1ccnc2ccc(OC)cc12	inactive
COc1ccc(C(=O)c2ccccc2)c(O)c1	inactive
COc1ccc(C(Cl)=C(c2ccc(OC)cc2)c2ccc(OC)cc2)cc1	inactive
COc1cc([C@H]2Oc3cc([C@H]4Oc5cc(O)cc(O)c5C(=O)[C@@H]4O)ccc3O[C@@H]2CO)ccc1O	inactive
CCCCC(CC)COC(=O)c1ccc(N(C)C)cc1 (stereo not drawn)	inactive
NCCNc1cccc2ccccc12	inactive
NC(=O)c1ccccc1O	inactive
